Test results: PubChem BioAssay (EPA / NIEHS)
Calls of active or inactive are those of the source. The calls were made as follows: active = hit-call score of the fitted dose curve at least 0.9, where 1 is the maximum; inactive = score below 0.9.

Assays:
[1] = ATG_CRE_CIS: Attagene CIS-FACTORIAL HepG2 Assay for human cAMP Responsive Element (CRE) binding protein 3 (AID 2282926); settings: HepG2 CRE cis-reporter, Attagene multiplexed mRNA; actives raise or lower the signal
In short: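 Multiplexed transcription-unit reporters transfected into HepG2; 24 h dosing; RT-PCR/capillary electrophoresis fluorescence read-out; bidirectional fit vs DMSO.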

[2] = biological target: CCAAT/enhancer-binding protein beta (Homo sapiens) (UniProt P17676); assay: ATG_C_EBP_CIS: Attagene CIS-FACTORIAL HepG2 Assay for human CCAAT/Enhancer Binding Protein (C/EBP) beta (AID 2282927); settings: HepG2 Attagene cis-factorial transcription factor reporter; actives raise or lower the signal
In short: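 HepG2, transient MRTU transfection, 24 h treatment. RT-PCR plus CE fluorescence; DMSO negative control, bidirectional fit.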

[3] = ATG_CMV_CIS: Attagene CIS-FACTORIAL HepG2 Assay for human CMV (Internal Marker) (AID 2282928); settings: HepG2 CMV promoter reporter, transcription factor profiling; actives raise or lower the signal;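 also: endpoint acts as a background internal control marker rather than a target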
In short: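 Cell system: HepG2, transiently transfected multiple reporter units under cis promoters. Exposure: 24 h. Detection: RT-PCR, FAM labeling, HpaI digestion, capillary electrophoresis. Analysis: bidirectional, DMSO baseline.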

[4] = ATG_DR4_LXR_CIS: Attagene CIS-FACTORIAL HepG2 Assay for human Liver X Receptor (LXR), DR4 submotif (AID 2282929); settings: HepG2 Attagene DR4 cis-reporter, mRNA transcription; actives raise or lower the signal
In short: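 HepG2 cells transiently transfected with cis-promoter-driven multiplexed reporter units (DR4 element) were dosed for 24 h. Reporter mRNA was quantified by RT-PCR, fluorescent primer extension, HpaI digestion and capillary electrophoresis; bidirectional fitting versus DMSO baseline.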

[5] = biological target: Aryl hydrocarbon receptor (Homo sapiens) (UniProt P35869); assay: ATG_Ahr_CIS: Attagene CIS-FACTORIAL HepG2 Assay for human Aryl Hydrocarbon Receptor (Ahr) (AID 2282930); settings: HepG2 AhR cis-factorial reporter transcription; actives raise or lower the signal
In short: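 Endogenous factor activity is tracked through cis-promoter reporter units transfected into HepG2 cells. Transcript levels at 24 h are read by fluorescent RT-PCR and capillary electrophoresis, with activity in either direction scored relative to DMSO.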

[6] = ATG_AP_1_CIS: Attagene CIS-FACTORIAL HepG2 Assay for human Activator Protein 1 (AP-1) (AID 2282931); settings: HepG2 Attagene cis-factorial AP-1 reporter mRNA; actives raise or lower the signal
In short: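 HepG2 cells transiently transfected with cis-element-driven multiplex reporter units; 24 h compound exposure. Reporter mRNA quantified by RT-PCR, FAM-labelled fragments resolved by capillary electrophoresis; bidirectional fit versus DMSO baseline.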

[7] = ATG_AP_2_CIS: Attagene CIS-FACTORIAL HepG2 Assay for human Activator Protein 2 (AP-2) (AID 2282932); settings: HepG2 AP-2 cis-reporter, Attagene transcription factor profiling; actives raise or lower the signal
In short: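 HepG2 cells transiently transfected with cis-element reporter units and exposed for 24 h. Reporter mRNA measured by RT-PCR, FAM labelling, HpaI digestion and capillary electrophoresis. Changes in either direction fitted relative to DMSO.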

[8] = ATG_BRE_CIS: Attagene CIS-FACTORIAL HepG2 Assay for human Bone Morphogenetic Protein (BMP) Response Element (BRE) (AID 2282933); settings: HepG2 BMP response element reporter, Attagene transcription factor profiling; actives raise or lower the signal
In short: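 Fluorescence-labelled reporter cDNA fragments, separated by capillary electrophoresis, gave the signal for this component of a 52-readout multiplex. HepG2 cells were transfected, exposed to chemicals for 24 h, and compared with DMSO using bidirectional fitting.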

[9] = biological target: Retinoic acid receptor alpha (Homo sapiens) (UniProt P10276); assay: ATG_DR5_RAR_CIS: Attagene CIS-FACTORIAL HepG2 Assay for human Retinoic Acid Receptor Alpha (RARE), DR5 submotif (AID 2282934); settings: HepG2 Attagene cis-factorial RARE DR5 reporter, mRNA; actives raise or lower the signal;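 as to AC50: reporter responds to endogenous RAR alpha beta and gamma in HepG2 not RARA alone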
In short: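 After 24 h of chemical exposure, transiently transfected HepG2 cells were lysed for total RNA; the DR5-regulated reporter transcript was quantified via RT-PCR and capillary electrophoresis, with activity fitted bidirectionally against DMSO.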

[10] = biological target: Transcription factor E2F1 (Homo sapiens) (UniProt Q01094); assay: ATG_E2F_CIS: Attagene CIS-FACTORIAL HepG2 Assay for human E2F Transcription Factor 1 (AID 2282935); settings: HepG2 Attagene cis-reporter, E2F reporter RNA transcripts; actives raise or lower the signal
In short: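 Endogenous E2F1 activity read through cis-promoter reporter units transfected into HepG2. After 24 h compound treatment, reporter mRNA measured by RT-PCR, HpaI digestion and capillary electrophoresis. Bidirectional fit versus DMSO.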

[11] = ATG_E_Box_CIS: Attagene CIS-FACTORIAL HepG2 Assay for human Enhancer Box (E-box) (AID 2282936); settings: HepG2 E-box cis-reporter transcription, actives raise or lower the signal
In short: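 HepG2 cells transiently transfected with multiplexed cis-element reporter units, dosed 24 h; reporter mRNA quantified by RT-PCR, 6-FAM labelling, HpaI digestion and capillary electrophoresis. E-box (USF1) signal fitted bidirectionally vs DMSO.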

[12] = ATG_M_61_CIS: Attagene CIS-FACTORIAL HepG2 Assay for M61 Transcription Factor (Internal Marker) (AID 2282937); settings: HepG2 Attagene CIS-FACTORIAL M61 internal marker reporter; actives raise or lower the signal
In short: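 HepG2 cells transiently transfected with cis-element-driven multiple reporter transcription units, dosed for 24 h. Reporter mRNA measured by RT-PCR, 6-FAM primer-extension labelling, HpaI digestion and capillary electrophoresis; bidirectional fit versus DMSO baseline.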

[13] = ATG_EGR_CIS: Attagene CIS-FACTORIAL HepG2 Assay for human Early Growth Response 1 (EGR1) (AID 2282938); settings: HepG2 Attagene CIS-FACTORIAL EGR reporter mRNA; actives raise or lower the signal
In short: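 HepG2 cells transiently transfected with cis-promoter-driven multiplexed reporter transcription units; reporter mRNA measured 24 h after compound dosing by RT-PCR, 6-FAM primer extension, HpaI digestion and capillary electrophoresis. Bidirectional fit versus DMSO baseline.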

[14] = ATG_M_19_CIS: Attagene CIS-FACTORIAL HepG2 Assay for M19 Transcription Factor (Internal Marker) (AID 2282939); settings: HepG2 Attagene CIS-FACTORIAL M19 internal marker reporter; actives raise or lower the signal
In short: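 HepG2, MRTU transient transfection, 24 h dosing. Total RNA → RT-PCR → 6-FAM primer extension → HpaI digest → CE fluorescence. Bidirectional curve fit, DMSO negative control.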

[15] = ATG_ERE_CIS: Attagene CIS-FACTORIAL HepG2 Assay for Estrogen Response Element (ERE) (AID 2282940); settings: HepG2 ERE cis-reporter, Attagene RNA transcript; actives raise or lower the signal
In short: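 After a 24 h chemical treatment, RNA from reporter-transfected HepG2 cells is reverse-transcribed, PCR-amplified and fluorescently labelled. Fragments separated by capillary electrophoresis give reporter signal; DMSO serves as negative control.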

[16] = ATG_Ets_CIS: Attagene CIS-FACTORIAL HepG2 Assay for human Erythroblast Transformation Specific (ETS) (AID 2282941); settings: HepG2 ETS cis-reporter transcription, actives raise or lower the signal
In short: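 After transient cis-reporter transfection, HepG2 cells receive test chemical for 24 h. Reporter mRNA levels, measured by RT-PCR and capillary electrophoresis fluorescence, are analysed bidirectionally relative to the DMSO baseline.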

[17] = biological target: Hepatocyte nuclear factor 3-beta (Homo sapiens) (UniProt Q9Y261); assay: ATG_FoxA2_CIS: Attagene CIS-FACTORIAL HepG2 Assay for human Forkhead box A2 (FOXA2) (AID 2282942); settings: HepG2 cis-reporter transcription factor activity, 24 h; actives raise or lower the signal
In short: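 HepG2 cells transiently transfected with multiple cis-regulated reporter transcription units, dosed for 24 h. Reporter mRNA measured by RT-PCR, 6-FAM labelling, HpaI digestion and capillary electrophoresis; bidirectional fitting against DMSO baseline.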

[18] = ATG_FoxO_CIS: Attagene CIS-FACTORIAL HepG2 Assay for human Forkhead box O (FoxO) (AID 2282943); settings: HepG2 Attagene cis-reporter, FoxO element, mRNA; actives raise or lower the signal
In short: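 Transfected HepG2 reporter cells exposed to test chemical for 24 h; reporter RNA measured by reverse transcription, PCR and fluorescent capillary electrophoresis; curves fitted for increases and decreases against DMSO.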

[19] = ATG_GATA_CIS: Attagene CIS-FACTORIAL HepG2 Assay for human GATA Binding Protein (AID 2282944); settings: HepG2 GATA cis-element reporter, Attagene multiplex mRNA; actives raise or lower the signal
In short: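 Cells: HepG2, transiently transfected with cis-regulated reporter transcription units. Exposure: 24 h. Detection: RT-PCR plus capillary electrophoresis of FAM-labeled fragments. Analysis: bidirectional, DMSO as baseline.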

[20] = ATG_GLI_CIS: Attagene CIS-FACTORIAL HepG2 Assay for human Zinc Finger Protein GLI1 (AID 2282945); settings: HepG2, Attagene cis-factorial reporter mRNA, GLI element; actives raise or lower the signal
In short: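 Transiently transfected HepG2 cells report endogenous transcription factor activity via cis-element-driven reporter units. After 24 h compound exposure, reporter mRNA was measured by RT-PCR with capillary electrophoresis; bidirectional fitting against DMSO baseline.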

Measured: AC50

Chain of Retinoic acid receptor alpha (Homo sapiens) (P10276 whole entry, looked up): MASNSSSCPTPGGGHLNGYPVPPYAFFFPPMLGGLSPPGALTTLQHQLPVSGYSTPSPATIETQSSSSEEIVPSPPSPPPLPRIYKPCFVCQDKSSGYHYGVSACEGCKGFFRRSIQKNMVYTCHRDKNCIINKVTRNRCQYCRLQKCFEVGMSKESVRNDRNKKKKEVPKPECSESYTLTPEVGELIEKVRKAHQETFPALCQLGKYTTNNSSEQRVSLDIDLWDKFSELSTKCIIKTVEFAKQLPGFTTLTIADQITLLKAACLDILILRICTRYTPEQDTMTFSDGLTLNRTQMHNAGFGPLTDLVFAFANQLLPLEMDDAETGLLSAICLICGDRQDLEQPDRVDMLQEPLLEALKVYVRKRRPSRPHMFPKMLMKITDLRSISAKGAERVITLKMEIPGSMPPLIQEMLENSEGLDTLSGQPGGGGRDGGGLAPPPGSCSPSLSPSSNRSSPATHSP
Chain of Aryl hydrocarbon receptor (Homo sapiens) (P35869 whole entry, looked up): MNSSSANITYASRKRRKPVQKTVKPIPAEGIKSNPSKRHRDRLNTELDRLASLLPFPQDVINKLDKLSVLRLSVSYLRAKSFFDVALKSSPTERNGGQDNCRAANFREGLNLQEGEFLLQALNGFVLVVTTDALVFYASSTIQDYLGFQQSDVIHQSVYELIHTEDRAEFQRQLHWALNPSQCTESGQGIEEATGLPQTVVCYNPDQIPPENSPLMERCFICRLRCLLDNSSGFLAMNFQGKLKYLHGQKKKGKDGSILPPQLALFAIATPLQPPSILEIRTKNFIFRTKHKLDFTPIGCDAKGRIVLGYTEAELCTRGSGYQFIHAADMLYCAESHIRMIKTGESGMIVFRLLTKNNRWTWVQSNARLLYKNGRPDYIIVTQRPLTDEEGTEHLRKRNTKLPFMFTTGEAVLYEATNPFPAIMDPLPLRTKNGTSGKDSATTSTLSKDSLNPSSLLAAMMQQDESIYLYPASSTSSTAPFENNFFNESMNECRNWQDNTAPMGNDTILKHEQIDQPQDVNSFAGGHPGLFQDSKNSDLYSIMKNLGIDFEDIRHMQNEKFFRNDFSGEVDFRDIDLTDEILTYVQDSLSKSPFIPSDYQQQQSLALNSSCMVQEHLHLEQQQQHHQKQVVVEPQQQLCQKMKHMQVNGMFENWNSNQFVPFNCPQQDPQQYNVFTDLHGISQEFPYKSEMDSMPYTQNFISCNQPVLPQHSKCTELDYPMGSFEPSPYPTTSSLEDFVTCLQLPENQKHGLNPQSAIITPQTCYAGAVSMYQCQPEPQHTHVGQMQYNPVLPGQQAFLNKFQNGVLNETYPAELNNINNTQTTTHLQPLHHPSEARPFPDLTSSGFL
Chain of Transcription factor E2F1 (Homo sapiens) (Q01094 whole entry, looked up): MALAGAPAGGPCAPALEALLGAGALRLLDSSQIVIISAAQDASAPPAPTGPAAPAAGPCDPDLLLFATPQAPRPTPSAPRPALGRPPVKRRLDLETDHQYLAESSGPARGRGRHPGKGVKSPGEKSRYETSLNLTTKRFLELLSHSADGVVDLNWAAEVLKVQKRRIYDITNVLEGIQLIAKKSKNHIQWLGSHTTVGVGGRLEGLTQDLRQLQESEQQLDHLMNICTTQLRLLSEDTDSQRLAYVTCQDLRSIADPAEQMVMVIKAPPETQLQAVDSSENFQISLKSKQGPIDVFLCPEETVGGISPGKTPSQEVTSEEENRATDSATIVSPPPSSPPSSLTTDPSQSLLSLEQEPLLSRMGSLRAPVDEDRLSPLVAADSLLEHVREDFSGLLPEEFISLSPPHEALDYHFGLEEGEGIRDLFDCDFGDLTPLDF
Chain of Hepatocyte nuclear factor 3-beta (Homo sapiens) (Q9Y261 whole entry, looked up): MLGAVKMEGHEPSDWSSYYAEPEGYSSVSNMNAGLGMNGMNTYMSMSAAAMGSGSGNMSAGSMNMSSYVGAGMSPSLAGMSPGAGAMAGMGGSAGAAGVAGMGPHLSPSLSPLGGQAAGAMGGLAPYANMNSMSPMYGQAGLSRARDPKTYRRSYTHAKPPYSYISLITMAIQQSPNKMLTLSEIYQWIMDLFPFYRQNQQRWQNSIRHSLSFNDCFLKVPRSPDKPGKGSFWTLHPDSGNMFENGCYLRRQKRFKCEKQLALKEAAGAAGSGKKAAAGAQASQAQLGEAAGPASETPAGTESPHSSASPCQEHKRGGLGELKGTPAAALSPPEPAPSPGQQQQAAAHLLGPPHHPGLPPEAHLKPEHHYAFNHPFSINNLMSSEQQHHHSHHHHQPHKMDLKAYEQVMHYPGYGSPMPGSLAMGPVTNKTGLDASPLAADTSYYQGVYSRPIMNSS
Chain of CCAAT/enhancer-binding protein beta (Homo sapiens) (P17676 whole entry, looked up): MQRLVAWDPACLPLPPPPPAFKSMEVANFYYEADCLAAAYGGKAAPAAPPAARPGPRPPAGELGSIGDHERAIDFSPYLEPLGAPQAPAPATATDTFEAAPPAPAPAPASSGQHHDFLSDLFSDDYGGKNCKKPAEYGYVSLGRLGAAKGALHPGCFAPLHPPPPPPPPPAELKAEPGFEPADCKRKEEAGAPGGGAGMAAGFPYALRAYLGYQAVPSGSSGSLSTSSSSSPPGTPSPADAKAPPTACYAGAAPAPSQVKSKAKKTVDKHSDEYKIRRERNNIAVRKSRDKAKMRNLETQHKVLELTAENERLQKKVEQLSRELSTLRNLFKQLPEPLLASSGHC

CCn1nc(Cc2ccccc2)cc1C1CCN(C[C@H]2C[C@H](N(C)[C@@H](C(=O)O)C(C)C)C[C@@H]2c2cccc(F)c2)CC1
active: [4] 100 µM | [11] 79.3 µM | [13] 155 µM | [15] 5.55 µM
inactive: all other assays above

O=C(CCCCCCCCc1cccnc1)N1CCC(C=C(c2ccccc2)c2ccccc2)CC1
inactive: [10] | [11] | [16] | [17] | [18] | [19] | [20]
active: [1] 14.5 µM | [3] 14 µM | [4] 14.4 µM | [5] 0.874 µM | [6] 9.05 µM | [7] 56.3 µM | [9] 1.66 µM | [12] 59.8 µM | [13] 17 µM | [14] 59.4 µM

CCOc1cccc(-n2cc(C(=O)N3CCN(c4cc(C(=O)O)c5ccccc5c4)CC3)nc2-c2ccc(C)cc2)c1
active: [4] 25.1 µM | [6] 18.4 µM | [9] 26 µM | [13] 27.1 µM
not listed: [2] | [8] | [15]
inactive: all other assays above

CCN(C(=O)c1cc(C)cc(OC[C@H](C)Nc2ccncc2)c1)C(C)C
active: [4] 67.5 µM
not listed: [2] | [15]
inactive: all other assays above

C[C@](N)(Cc1ccc(O)c(O)c1)C(=O)O
not listed: [2] | [8] | [15]
inactive: all other assays above

O=C(O)c1cccc(N(Cc2cccnc2)c2ccc(OC(F)F)c(OC(F)F)c2)c1
not listed: [2] | [15]
inactive: all other assays above

CC(=O)c1ccc2c(c1)[C@H](NC(=O)c1ccc(F)cc1)[C@@H](O)C(C)(C)O2
not listed: [2] | [8] | [15]
inactive: all other assays above

CC(=O)OC[C@H]1O[C@@](COC(C)=O)(O[C@H]2O[C@H](COC(C)=O)[C@@H](OC(C)=O)[C@H](OC(C)=O)[C@H]2OC(C)=O)[C@@H](OC(C)=O)[C@@H]1OC(C)=O
active: [5] 53 µM
not listed: [2] | [15]
inactive: all other assays above

Clc1nc(Cl)c(Cl)c(Cl)c1Cl
not listed: [2] | [8] | [15]
inactive: all other assays above

Oc1ccc2c(c1)-c1ccccc1C2
active: [1] 44.4 µM | [3] 4.28 µM | [4] 1.79 µM | [5] 2.53 µM | [9] 27.5 µM | [11] 157 µM | [13] 38.6 µM
not listed: [2] | [8] | [15]
inactive: all other assays above

COc1ccc(/C=C/S(=O)(=O)NC(=O)c2ccc(C)cc2Cl)cc1
not listed: [2] | [15]
inactive: all other assays above

COc1ccc2sc(C(=O)Nc3nnn[nH]3)c(OC(C)C)c2c1
active: [3] 26.9 µM | [4] 158 µM | [6] 27 µM | [13] 146 µM | [15] 25.7 µM
not listed: [2] | [8] | [9]
inactive: all other assays above

CC1(C)C(=O)N(Br)C(=O)N1Br
active: [5] 68.5 µM
not listed: [2] | [8] | [15]
inactive: all other assays above

CCCN(C1CCN(C(=O)C2CCNCC2)CC1)[C@@H]1CCc2ccc(OC)cc2C1
active: [4] 68.6 µM | [5] 32.9 µM | [7] 82.6 µM | [8] 53.3 µM | [11] 45.1 µM | [13] 100 µM | [18] 153 µM | [19] 152 µM | [20] 153 µM
not listed: [2] | [15]
inactive: all other assays above

CCOC(=O)COc1ccc2c(c1)CC(NCC(O)c1cccc(Cl)c1)CC2 (centres undefined)
active: [1] 33 µM
not listed: [2] | [8]
inactive: all other assays above
